Experimental data published in article PMC5540273 (PLoS ONE, 2017).
Like-named read-outs stand apart in the source and are kept apart here.

Key:
MAP3K15 = conditions: concentration: 1 μM,replicates: in singlicate; n = 1
MAP3K1 = conditions: concentration: 1 μM,replicates: in singlicate; n = 1
MAP3K2 = conditions: concentration: 1 μM,replicates: in singlicate; n = 1
MAP3K3 = conditions: concentration: 1 μM,replicates: in singlicate; n = 1
MAP3K4 = conditions: concentration: 1 μM,replicates: in singlicate; n = 1
MAP4K2 = conditions: concentration: 1 μM,replicates: in singlicate; n = 1
MAP4K3 = conditions: concentration: 1 μM,replicates: in singlicate; n = 1
MAP4K4 = conditions: concentration: 1 μM,replicates: in singlicate; n = 1
MAP4K5 = conditions: concentration: 1 μM,replicates: in singlicate; n = 1
MAPKAPK2 = conditions: n = 1
[1] = concentration: 1 μM,replicates: in singlicate
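Also: KINOMEscan kinase panel screen.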

SMILES	%Inh (MAP3K15) [%]	%Inh (MAP3K1) [%]	%Inh (MAP3K2) [%]	%Inh (MAP3K3) [%]	%Inh (MAP3K4) [%]	%Inh (MAP4K2) [%]	%Inh (MAP4K3) [%]	%Inh (MAP4K4) [%]	%Inh (MAP4K5) [%]	%Inh (MAPKAPK2; [1]) [%]	%Inh (MAPKAPK2; 1 µM) [%]
CN(c1ccccc1CNc1nc(Nc2ccc3c(c2)CC(=O)N3)ncc1C(F)(F)F)S(C)(=O)=O	0	0	61	63	6	17	42	0	13	0	
C[C@@H]1CNc2c(sc3ccc4nc(-c5ccncc5)ccc4c23)C(=O)N1	52	0	0	5	0	70	1	0	0		97.1
CSc1nccc(-c2c(-c3ccc(F)cc3)ncn2CCCN2CCOCC2)n1.Cl [SB-217146]	0	0	23	1	0	0	0	0	0	0	
COc1cc2c(Nc3ccc(NC(=O)c4ccccc4)cc3)ncnc2cc1OCCCN1CCOCC1 [GSK301329]	0	9	11	0	47	0	6	11	63	23	
O=C(Nc1ccc(Oc2ccc3nc(NC(=O)C4CC4)cn3n2)c(F)c1)c1cccn(-c2ccccc2)c1=O	0	0	0	15	24	0	4	1	0	13	
CC(=O)c1c(-c2ccncc2)[nH]c(-c2ccncc2)c1C [GW493036]	0	5	0	0	9	0	0	16	0	23	
COc1cccc(OC)c1C(=O)Nc1cccc(-c2nn3ccccc3c2-c2ccnc(Nc3cccc(F)c3)n2)c1 [GSK361065]	0	0	7	43	14	5	0	21	67	11	
